Some targets named below: Hsp53 (Homo sapiens, UniProt P04637 1-393); Xlp53 (Xenopus laevis, UniProt Q7T1D0 1-362); Mmp53 (Mus musculus, UniProt P02340 1-390).
Assay in all cases: fluorescence anisotropy competition titration; 25 mM sodium phosphate (purification buffer pH 7.2), 225 mM NaCl, 10% v/v glycerol, 5 mM DTT, 0.2 mg/mL BSA, 22 C; low values mean tight binding
What all share (details): protein: recombinant; tags: N-terminal 6xHis-lipoyl-TEV tag, cleaved; chain copies: 4; dsDNA, one strand shown

The next test addresses T1, Dmp53 (Drosophila melanogaster, UniProt Q9N6D8 1-385).
T1 sequence: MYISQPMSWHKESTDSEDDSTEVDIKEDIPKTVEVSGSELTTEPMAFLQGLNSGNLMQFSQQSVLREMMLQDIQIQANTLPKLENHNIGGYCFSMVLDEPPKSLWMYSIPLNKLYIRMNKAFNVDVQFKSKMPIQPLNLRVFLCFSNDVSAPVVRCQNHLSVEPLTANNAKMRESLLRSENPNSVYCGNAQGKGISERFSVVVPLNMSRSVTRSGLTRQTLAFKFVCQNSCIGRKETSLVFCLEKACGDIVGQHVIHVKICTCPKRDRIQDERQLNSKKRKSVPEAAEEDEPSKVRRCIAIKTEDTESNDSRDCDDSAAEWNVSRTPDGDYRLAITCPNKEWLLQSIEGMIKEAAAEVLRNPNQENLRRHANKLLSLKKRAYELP

The next test has as its target T2, Drp53 (Danio rerio, UniProt P79734 1-373).
T2 sequence: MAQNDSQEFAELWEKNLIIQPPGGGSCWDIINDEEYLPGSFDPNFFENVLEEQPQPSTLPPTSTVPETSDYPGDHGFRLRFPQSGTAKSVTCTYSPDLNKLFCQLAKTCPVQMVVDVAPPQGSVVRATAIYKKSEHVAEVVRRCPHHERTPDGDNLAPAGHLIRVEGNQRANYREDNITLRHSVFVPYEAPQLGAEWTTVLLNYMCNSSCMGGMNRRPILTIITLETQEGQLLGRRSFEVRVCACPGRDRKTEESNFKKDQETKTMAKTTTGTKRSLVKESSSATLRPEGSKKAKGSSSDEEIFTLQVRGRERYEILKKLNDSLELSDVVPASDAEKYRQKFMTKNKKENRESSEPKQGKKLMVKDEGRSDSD

The target of the next test is T3, ΔNp63α (Homo sapiens, UniProt Q9H3D4-2 1-586).
T3 sequence: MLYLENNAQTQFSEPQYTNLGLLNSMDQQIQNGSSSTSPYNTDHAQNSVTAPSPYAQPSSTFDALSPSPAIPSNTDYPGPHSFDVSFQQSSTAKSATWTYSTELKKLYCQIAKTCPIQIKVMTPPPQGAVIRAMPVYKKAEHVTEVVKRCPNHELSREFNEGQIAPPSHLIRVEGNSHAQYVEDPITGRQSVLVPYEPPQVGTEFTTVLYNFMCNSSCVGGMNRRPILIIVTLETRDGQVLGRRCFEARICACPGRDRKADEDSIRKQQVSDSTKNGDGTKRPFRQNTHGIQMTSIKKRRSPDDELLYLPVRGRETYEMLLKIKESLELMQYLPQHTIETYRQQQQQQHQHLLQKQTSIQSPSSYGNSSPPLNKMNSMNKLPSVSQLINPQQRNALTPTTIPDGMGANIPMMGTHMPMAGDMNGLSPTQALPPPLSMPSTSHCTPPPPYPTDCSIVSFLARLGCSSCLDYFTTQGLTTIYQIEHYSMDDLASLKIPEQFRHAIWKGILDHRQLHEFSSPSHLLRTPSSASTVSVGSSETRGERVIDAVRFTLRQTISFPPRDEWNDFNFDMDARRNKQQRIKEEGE

Another test has as its target T4, ΔNp63β (Homo sapiens, UniProt Q9H3D4-4 1-461).
T4 sequence: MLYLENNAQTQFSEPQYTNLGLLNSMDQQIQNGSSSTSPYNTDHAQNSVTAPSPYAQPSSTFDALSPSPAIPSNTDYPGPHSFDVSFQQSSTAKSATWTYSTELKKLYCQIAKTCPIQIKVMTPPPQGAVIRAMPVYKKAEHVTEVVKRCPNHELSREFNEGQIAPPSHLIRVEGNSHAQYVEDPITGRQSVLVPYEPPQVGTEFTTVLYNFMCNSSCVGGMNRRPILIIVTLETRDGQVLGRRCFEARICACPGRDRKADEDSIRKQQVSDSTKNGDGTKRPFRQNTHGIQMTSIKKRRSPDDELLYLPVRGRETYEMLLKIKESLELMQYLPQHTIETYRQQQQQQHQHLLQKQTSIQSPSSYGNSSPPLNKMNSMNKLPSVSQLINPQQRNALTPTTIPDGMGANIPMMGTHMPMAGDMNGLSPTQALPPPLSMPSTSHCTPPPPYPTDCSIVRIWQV

In another test the target is T5, ΔNp63γ (Homo sapiens, UniProt Q9H3D4-6 1-393).
T5 sequence: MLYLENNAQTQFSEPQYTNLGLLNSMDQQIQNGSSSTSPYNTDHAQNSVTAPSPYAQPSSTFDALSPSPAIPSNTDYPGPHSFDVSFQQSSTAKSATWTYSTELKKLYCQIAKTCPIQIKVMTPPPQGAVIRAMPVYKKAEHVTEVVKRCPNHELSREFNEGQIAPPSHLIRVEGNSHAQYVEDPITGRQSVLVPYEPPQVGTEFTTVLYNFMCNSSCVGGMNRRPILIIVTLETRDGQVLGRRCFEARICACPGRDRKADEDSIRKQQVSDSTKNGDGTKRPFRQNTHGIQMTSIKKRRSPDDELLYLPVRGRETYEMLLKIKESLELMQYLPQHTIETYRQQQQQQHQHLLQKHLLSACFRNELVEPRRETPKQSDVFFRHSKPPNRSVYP

The target of the next test is T6, ΔNp73β (Homo sapiens, UniProt O15350-9 1-450).
T6 sequence: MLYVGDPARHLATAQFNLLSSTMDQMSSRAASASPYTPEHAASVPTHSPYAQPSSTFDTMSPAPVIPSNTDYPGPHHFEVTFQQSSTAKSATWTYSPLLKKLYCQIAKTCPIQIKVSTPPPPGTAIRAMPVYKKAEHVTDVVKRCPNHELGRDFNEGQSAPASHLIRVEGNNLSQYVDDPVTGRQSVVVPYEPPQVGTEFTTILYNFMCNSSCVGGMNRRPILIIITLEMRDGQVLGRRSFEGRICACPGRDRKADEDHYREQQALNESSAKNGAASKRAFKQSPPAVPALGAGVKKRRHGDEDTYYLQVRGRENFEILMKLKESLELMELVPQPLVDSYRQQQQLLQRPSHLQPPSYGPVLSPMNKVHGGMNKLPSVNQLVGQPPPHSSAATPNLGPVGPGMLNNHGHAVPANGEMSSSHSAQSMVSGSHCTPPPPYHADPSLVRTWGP

In another test the target is T7, p73CT (Homo sapiens, UniProt O15350 104-383).
T7 sequence: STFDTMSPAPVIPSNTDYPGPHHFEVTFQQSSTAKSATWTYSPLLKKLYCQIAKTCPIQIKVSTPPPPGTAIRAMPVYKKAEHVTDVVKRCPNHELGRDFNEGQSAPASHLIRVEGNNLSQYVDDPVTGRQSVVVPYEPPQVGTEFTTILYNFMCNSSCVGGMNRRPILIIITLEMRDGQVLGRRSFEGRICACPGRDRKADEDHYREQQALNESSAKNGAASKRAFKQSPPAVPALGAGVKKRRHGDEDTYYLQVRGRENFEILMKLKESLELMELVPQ

Sequence of Hsp53 (P04637 whole entry): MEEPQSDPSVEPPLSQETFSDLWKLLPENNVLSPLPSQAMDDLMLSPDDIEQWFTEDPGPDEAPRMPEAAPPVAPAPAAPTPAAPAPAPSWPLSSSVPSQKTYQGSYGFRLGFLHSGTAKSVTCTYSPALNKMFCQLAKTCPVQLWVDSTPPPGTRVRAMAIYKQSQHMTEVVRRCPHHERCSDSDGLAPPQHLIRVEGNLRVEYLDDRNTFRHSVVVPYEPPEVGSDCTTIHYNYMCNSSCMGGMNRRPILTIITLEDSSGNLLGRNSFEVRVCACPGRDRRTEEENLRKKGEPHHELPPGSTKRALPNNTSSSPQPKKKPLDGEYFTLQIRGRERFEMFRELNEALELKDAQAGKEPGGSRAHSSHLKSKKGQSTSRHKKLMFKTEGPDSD
Sequence of Xlp53 (Q7T1D0 entry or part of it): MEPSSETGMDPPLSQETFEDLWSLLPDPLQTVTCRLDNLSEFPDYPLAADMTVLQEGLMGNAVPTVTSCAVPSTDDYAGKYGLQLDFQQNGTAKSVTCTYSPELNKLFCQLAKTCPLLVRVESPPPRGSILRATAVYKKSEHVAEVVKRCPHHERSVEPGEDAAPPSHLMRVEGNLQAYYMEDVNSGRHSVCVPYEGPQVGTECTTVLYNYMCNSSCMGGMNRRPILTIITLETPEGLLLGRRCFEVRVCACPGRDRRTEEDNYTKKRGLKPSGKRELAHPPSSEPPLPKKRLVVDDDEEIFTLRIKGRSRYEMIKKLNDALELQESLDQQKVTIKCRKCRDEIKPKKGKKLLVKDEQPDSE
Sequence of Mmp53 (P02340 whole entry): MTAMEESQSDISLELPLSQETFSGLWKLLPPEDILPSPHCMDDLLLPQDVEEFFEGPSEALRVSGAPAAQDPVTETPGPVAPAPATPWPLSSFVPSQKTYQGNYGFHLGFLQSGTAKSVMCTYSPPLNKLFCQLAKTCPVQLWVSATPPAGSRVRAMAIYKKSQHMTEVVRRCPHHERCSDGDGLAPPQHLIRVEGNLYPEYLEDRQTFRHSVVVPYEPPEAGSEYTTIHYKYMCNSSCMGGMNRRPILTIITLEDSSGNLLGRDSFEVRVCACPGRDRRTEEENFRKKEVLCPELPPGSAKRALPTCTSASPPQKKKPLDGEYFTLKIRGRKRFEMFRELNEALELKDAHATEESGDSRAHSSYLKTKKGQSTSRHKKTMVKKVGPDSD

CGCGGACATGTCTGGACATGTCCCGC: the binding signal with Dmp53 is 0.03 delta log10 Kd; in the test with Drp53, 0.02 delta log10 Kd; with Hsp53, 0.13 delta log10 Kd; in the test with Xlp53 it was 0.07 delta log10 Kd; with ΔNp63α, 0.04 delta log10 Kd; with ΔNp63β, 0.05 delta log10 Kd. Moreover, the binding signal was 0.05 delta log10 Kd in the test with ΔNp63γ, 0 delta log10 Kd with ΔNp73β, 0.11 delta log10 Kd with Mmp53 and 0.08 delta log10 Kd with p73CT.
CGCGGACATGACCGGACATGTCCCGC: the binding signal came to 0.24 delta log10 Kd with Dmp53; 0.42 delta log10 Kd with Hsp53; 0.43 delta log10 Kd with Xlp53; 0.43 delta log10 Kd with ΔNp63α; 0.62 delta log10 Kd with ΔNp63β; 0.72 delta log10 Kd in the test with ΔNp63γ. Further, the binding signal with ΔNp73β came to 0.78 delta log10 Kd; with p73CT, 0.57 delta log10 Kd.
For CGCGGACATGCCCGGACATGTCCCGC, the binding signal with Dmp53 was determined as 0.26 delta log10 Kd; with Hsp53 it was 0.03 delta log10 Kd; in the test with Xlp53, 0.03 delta log10 Kd; with ΔNp63α it was 0.06 delta log10 Kd; with ΔNp63β, 0.13 delta log10 Kd; with ΔNp63γ it was 0.12 delta log10 Kd. For the same sequence, the figures for the binding signal in the test with ΔNp73β and in the test with p73CT were 0.03 delta log10 Kd and 0.05 delta log10 Kd, respectively.
As to CGCGGTCATGTCCGGACATGTCCCGC, the binding signal is 0.36 delta log10 Kd in the test with Dmp53; 0.48 delta log10 Kd with Drp53; 0.42 delta log10 Kd in the test with Hsp53; 0.35 delta log10 Kd with Xlp53; 0.53 delta log10 Kd with ΔNp63β; 0.49 delta log10 Kd in the test with ΔNp63γ. Besides, the binding signal with Mmp53 turned out to be 0.29 delta log10 Kd.
On to CGCGGACAGGTCCGGACATGTCCCGC, for which the binding signal with Dmp53 was 0.35 delta log10 Kd; with Drp53 it was 0.65 delta log10 Kd; with Hsp53, 0.36 delta log10 Kd; with Xlp53, 0.41 delta log10 Kd; with ΔNp63α it was 0.17 delta log10 Kd; in the test with ΔNp63β, 0.43 delta log10 Kd. The binding signal came out at 0.43 delta log10 Kd with ΔNp63γ, 0.49 delta log10 Kd with ΔNp73β, 0.4 delta log10 Kd in the test with Mmp53 and 0.41 delta log10 Kd with p73CT.
Turning to CGCGGACATGTACGGACATGTCCCGC, the binding signal with Dmp53 came to 0.07 delta log10 Kd; with Drp53, 0.39 delta log10 Kd; in the test with Hsp53 it was 0.34 delta log10 Kd; in the test with Xlp53, 0.35 delta log10 Kd; with ΔNp63α it was 0.15 delta log10 Kd; with ΔNp63β, 0.29 delta log10 Kd. The binding signal in the test with ΔNp63γ was 0.32 delta log10 Kd; with ΔNp73β, 0.4 delta log10 Kd; with Mmp53, 0.27 delta log10 Kd; with p73CT, 0.36 delta log10 Kd.
For the sequence CGCGGACATATCCGGACATGTCCCGC, the binding signal in the test with Dmp53 was 0.98 delta log10 Kd; with Drp53 it was 1.14 delta log10 Kd; in the test with Hsp53 it was 0.83 delta log10 Kd; with Xlp53 it was 1.01 delta log10 Kd; in the test with ΔNp63α it was 0.92 delta log10 Kd; with ΔNp63β it was 1.2 delta log10 Kd. Moreover, the binding signal with ΔNp63γ turned out to be 1.31 delta log10 Kd; with ΔNp73β it was 1.32 delta log10 Kd; with Mmp53, 0.63 delta log10 Kd; in the test with p73CT it was 1.44 delta log10 Kd.
On to CGCCGACATGTCCGGACATGTCCCGC, for which the binding signal amounted to 0.03 delta log10 Kd with Dmp53; 0.15 delta log10 Kd in the test with Drp53; 0.17 delta log10 Kd with Hsp53; 0.1 delta log10 Kd with Xlp53; 0.04 delta log10 Kd in the test with ΔNp63α; 0.07 delta log10 Kd with ΔNp63β. For the same sequence, the binding signal came out at 0.09 delta log10 Kd in the test with ΔNp63γ, 0 delta log10 Kd with ΔNp73β, 0.15 delta log10 Kd in the test with Mmp53 and 0.06 delta log10 Kd with p73CT.

(Values after PMC2807882, “Conservation of DNA-binding specificity and oligomerisation properties within the p53 family”.)
